Reference: PubChem BioAssay (EPA / NIEHS)
Several values for one entry are separate records, joined by “and”; a condition that tells them apart may be missing. Identical values can stand only once. Inconclusive results are not listed. Where a structure was tested more than once in an assay, its records may differ in their call. Activity calls are given as the source filed them. The calls were made as follows, unless noted: active = hit-call score of the fitted dose curve at least 0.9, where 1 is the maximum; inactive = score below 0.9.

Tests used:
[1] = ATG_NFI_CIS: Attagene CIS-FACTORIAL HepG2 Assay for human Nuclear Factor I (NFI) (AID 2282989); conditions: HepG2 cis-regulatory reporter, NFI response element transcription; actives raise or lower the signal
How it was run: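 Transfected HepG2 liver cells, exposed 24 h, supplied total RNA for oligo(dT) reverse transcription and reporter-specific PCR. Labelled, HpaI-cut fragments were sized by capillary electrophoresis; DMSO set the baseline for bidirectional fitting.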

[2] = molecular target: Myc proto-oncogene protein (Homo sapiens) (UniProt P01106); experiment: ATG_Myc_CIS: Attagene CIS-FACTORIAL HepG2 Assay for human Myelocytomatosis (Myc) Proto-Oncogene Transcription Factor (AID 2282990); conditions: HepG2, Attagene cis-reporter transcription factor activity; actives raise or lower the signal
How it was run: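 Fluorescence intensity of reporter-specific cDNA fragments, separated by capillary electrophoresis, gives the signal. Transfected HepG2 cells carrying cis-promoter reporter constructs are incubated with compound for 24 h; DMSO serves as baseline.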

[3] = ATG_NF_kB_CIS: Attagene CIS-FACTORIAL HepG2 Assay for human Nuclear Factor Kappa B (NF-kB) (AID 2282991); conditions: HepG2 Attagene cis-factorial NF-kB reporter mRNA; actives raise or lower the signal
How it was run: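 Fluorescence of labelled RT-PCR products separated by capillary electrophoresis gives reporter mRNA levels from transfected HepG2 cells exposed 24 h; values are fitted in both directions relative to DMSO.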

[4] = ATG_NRF2_ARE_CIS: Attagene CIS-FACTORIAL HepG2 Assay for human Nuclear Factor Erythroid 2 Related Factor 2 (NFR2) response to Antioxidant Response Elements (ARE) (AID 2282992); conditions: HepG2 Attagene ARE/NRF2 reporter, transcription factor activity; actives raise or lower the signal
How it was run: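 Readout: reporter mRNA quantified by RT-PCR plus FAM-labelled primer extension, HpaI digestion and capillary electrophoresis, 24 h after dosing transfected HepG2 cells. Gain or loss of signal is fitted bidirectionally against DMSO baseline.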

[5] = ATG_Oct_MLP_CIS: Attagene CIS-FACTORIAL HepG2 Assay for human Octamer-Binding Transcription Factor (Oct) (AID 2282993); conditions: HepG2 Attagene cis-factorial Oct reporter, mRNA; actives raise or lower the signal
How it was run: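 Using HepG2 cells bearing transfected cis-reporter constructs, mRNA induction was read after 24 h by fluorescent RT-PCR and capillary electrophoresis, with DMSO defining baseline for gain- or loss-of-signal fits.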

[6] = molecular target: Cellular tumor antigen p53 (Homo sapiens) (UniProt P04637); experiment: ATG_p53_CIS: Attagene CIS-FACTORIAL HepG2 Assay for human p53 Transcription Factor (AID 2282994); conditions: HepG2 p53 cis-element reporter, Attagene mRNA; actives raise or lower the signal
How it was run: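 Read-out: reporter mRNA by RT-PCR plus capillary electrophoresis with fluorescence detection. Human HepG2 liver cells carried transfected multi-reporter cis-element constructs, dosed 24 h. Gain or loss of signal fitted bidirectionally against DMSO control.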

[7] = BSK_3C_TissueFactor: BioMAP Diversity Plus: 3C Assay for Tissue Factor Biomarker Activity (AID 2282997); conditions: BioMAP 3C HUVEC, tissue factor biomarker readout; actives raise or lower the signal
How it was run: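 After a 24 h chemical exposure of primary human umbilical vein endothelial cells, Tissue Factor levels were quantified by ELISA.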

[8] = BSK_3C_VCAM1: BioMAP Diversity Plus: 3C Assay for Vascular cell adhesion molecule 1 (VCAM1) Biomarker Activity (AID 2282999); conditions: BioMAP 3C HUVEC, VCAM1 ELISA, cytokine-stimulated; actives raise or lower the signal
How it was run: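 HUVEC primary cells, 24 h compound exposure; VCAM-1 by ELISA; gain/loss of signal fitted bidirectionally vs DMSO baseline.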

[9] = BSK_4H_Eotaxin3: BioMAP Diversity Plus: 4H Assay for Eotaxin 3 Biomarker Activity (AID 2283000); conditions: primary human endothelial cells (HUVEC); actives raise or lower the signal
How it was run: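 Chemicals were added to human umbilical vein endothelium cultures, and Eotaxin-3 was quantified by ELISA at 24 h. Values were derived by bidirectional fitting with DMSO serving as negative control and activity baseline.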

[10] = molecular target: human Peroxisome Proliferator-activated Receptor alpha (PPARa), PPARA (gene 5465) (UniProt Q07869); experiment: ATG_PPARa_TRANS: Attagene TRANS-FACTORIAL HepG2 Assay for human Peroxisome Proliferator-activated Receptor alpha (PPARa) (AID 2283001; active = hit-call score of the fitted dose curve at least 0.9, where 1 is the maximum;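 as to AC50: potency for gain of reporter signal over DMSO so agonist or activator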)
How it was run: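 Transient HepG2 transfection, GAL4-UAS reporters, NR-Gal4 chimeras; 24 h compound exposure. Readout: reporter transcripts by RT-PCR, 6-FAM primer extension, HpaI digest, capillary electrophoresis. Positive direction vs DMSO baseline.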

[11] = read-out: Intercellular Adhesion Molecule 1 (ICAM1), ICAM1 (gene 3383); experiment: BSK_3C_ICAM1: BioMAP Diversity Plus: 3C Assay for Intercellular Adhesion Molecule 1 (ICAM1) Biomarker Activity (AID 2283003); conditions: primary human endothelial cells (HUVEC); actives raise or lower the signal
How it was run: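 ELISA read-out of ICAM-1; HUVEC (primary human), 3C system, 24 h post-dosing; bidirectional fit vs DMSO baseline.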

[12] = molecular target: Nuclear receptor subfamily 1 group I member 2 (Homo sapiens) (UniProt O75469); experiment: ATG_PXR_TRANS: Attagene TRANS-FACTORIAL HepG2 Assay for human Pregnane X Receptor (PXR) (AID 2283008; active = hit-call score of the fitted dose curve at least 0.9, where 1 is the maximum)
How it was run: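 Trans-factorial format: exogenous NR-Gal4 fusion activity, not endogenous factor, in transfected human HepG2 liver cells. After 24 h dosing, RNA isolated, reverse-transcribed, amplified and resolved by capillary electrophoresis; induction scored versus DMSO.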

[13] = molecular target: human RAR-related Orphan Receptor beta (RORb), RORB (gene 6096) (UniProt Q92753); experiment: ATG_RORb_TRANS: Attagene TRANS-FACTORIAL HepG2 Assay for human RAR-related Orphan Receptor beta (RORb) (AID 2283010; active = hit-call score of the fitted dose curve at least 0.9, where 1 is the maximum)
How it was run: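 HepG2, transient MRTU transfection (GAL4-UAS reporters, exogenous NR-Gal4 chimeras); 24 h compound exposure; total RNA → RT-PCR → 6-FAM primer extension → HpaI digest → CE fluorescence. Positive direction vs DMSO baseline.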

[14] = BSK_3C_Proliferation: Cell Proliferation Assessment in the BioMAP Diversity Plus: 3C Assay (AID 2283006); conditions: primary human endothelial cells (HUVEC);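 also: potency may reflect either rise or fall in cell number versus DMSO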
How it was run: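 HUVEC, sub-confluent; 48 h chemical exposure; 10% TCA fix, 0.1% SRB stain, A560 total protein. Gain or loss of signal fitted both directions vs DMSO control.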

[15] = molecular target: Peroxisome proliferator-activated receptor gamma (Homo sapiens) (UniProt P37231); experiment: ATG_PPARg_TRANS: Attagene TRANS-FACTORIAL HepG2 Assay for human Peroxisome Proliferator-activated Receptor-gamma (PPARg) (AID 2283007; active = hit-call score of the fitted dose curve at least 0.9, where 1 is the maximum)
How it was run: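 Twenty-four hours after chemical dosing of transiently transfected HepG2 cells, isolated RNA was converted to cDNA, reporter sequences amplified and 6-FAM-labelled, then HpaI-digested and analysed by capillary electrophoresis. Signal increase against DMSO was fitted.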

[16] = BSK_3C_uPAR: BioMAP Diversity Plus: 3C Assay for Urokinase-type plasminogen activator receptor (uPAR) Biomarker Activity (AID 2282998); conditions: BioMAP 3C HUVEC, uPAR biomarker ELISA; actives raise or lower the signal
How it was run: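 In this endothelial cell-based assay, human umbilical vein primary cells were treated with chemicals and harvested at 24 h. uPAR was quantified using ELISA, with gains or losses fitted relative to DMSO controls.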

[17] = molecular target: human Peroxisome Proliferator-activated Receptor delta (PPARd), PPARD (gene 5467) (UniProt Q03181); experiment: ATG_PPARd_TRANS: Attagene TRANS-FACTORIAL HepG2 Assay for human Peroxisome Proliferator-activated Receptor delta (PPARd) (AID 2283002; active = hit-call score of the fitted dose curve at least 0.9, where 1 is the maximum)
How it was run: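 Fluorescence from capillary electrophoresis of labelled RT-PCR reporter fragments gives the signal; DMSO sets baseline. Cells: HepG2 transiently carrying GAL4-UAS reporter units plus chimeric nuclear receptor-Gal4 proteins, exposed to chemicals for 24 h.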

[18] = molecular target: human Retinoic Acid Receptor beta (RARb), RARB (gene 5915) (UniProt P10826); experiment: ATG_RARb_TRANS: Attagene TRANS-FACTORIAL HepG2 Assay for human Retinoic Acid Receptor beta (AID 2283004; active = hit-call score of the fitted dose curve at least 0.9, where 1 is the maximum)
How it was run: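 Transient transfection of HepG2 with multiple reporter units → chemical dosing, 24 h → total RNA isolation → RT with oligo(dT) → reporter-specific PCR, 6-FAM primer extension, HpaI digest → capillary electrophoresis. Positive direction vs DMSO control.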

[19] = molecular target: human Retinoic Acid Receptor gamma (RARg), RARG (gene 5916) (UniProt P13631); experiment: ATG_RARg_TRANS: Attagene TRANS-FACTORIAL HepG2 Assay for human Retinoic Acid Receptor gamma (RARg) (AID 2283009; active = hit-call score of the fitted dose curve at least 0.9, where 1 is the maximum;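 as to AC50: AC50 is for reporter induction above DMSO meaning RARg activation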)
How it was run: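 Readout: reporter transcript levels via RT-PCR, 6-FAM primer-extension labelling, HpaI digestion and capillary electrophoresis. Cells: HepG2 carrying transfected RARg-GAL4 chimera plus UAS reporter set. Dosing 24 h; DMSO negative control.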

[20] = molecular target: Retinoic acid receptor alpha (Homo sapiens) (UniProt P10276); experiment: ATG_RARa_TRANS: Attagene TRANS-FACTORIAL HepG2 Assay for human Retinoic Acid Receptor alpha (RARa) (AID 2283005; active = hit-call score of the fitted dose curve at least 0.9, where 1 is the maximum;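 as to AC50: potency for increased reporter signal meaning RARa activation over DMSO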)
How it was run: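 HepG2 transiently transfected with multiplex GAL4-UAS reporter units including a human RARa–GAL4 chimera; 24 h compound exposure. Reporter mRNA quantified by RT-PCR, 6-FAM labeling and capillary electrophoresis; gain of signal versus DMSO.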

Measured: AC50

Chain of Nuclear receptor subfamily 1 group I member 2 (Homo sapiens) (O75469 whole entry, looked up, the tested form may be a part): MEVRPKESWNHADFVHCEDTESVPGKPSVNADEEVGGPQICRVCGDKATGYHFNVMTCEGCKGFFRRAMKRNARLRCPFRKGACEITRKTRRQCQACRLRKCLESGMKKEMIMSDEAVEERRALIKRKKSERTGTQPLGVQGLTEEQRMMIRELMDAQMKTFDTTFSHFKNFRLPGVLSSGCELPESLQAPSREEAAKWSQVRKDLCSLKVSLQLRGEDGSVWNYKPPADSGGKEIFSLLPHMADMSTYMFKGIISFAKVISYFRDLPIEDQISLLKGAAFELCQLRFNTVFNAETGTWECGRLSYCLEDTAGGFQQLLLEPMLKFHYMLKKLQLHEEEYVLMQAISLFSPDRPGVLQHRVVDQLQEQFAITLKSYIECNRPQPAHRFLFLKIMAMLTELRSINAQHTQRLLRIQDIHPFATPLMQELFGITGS
Chain of Retinoic acid receptor alpha (Homo sapiens) (P10276 whole entry, looked up, the tested form may be a part): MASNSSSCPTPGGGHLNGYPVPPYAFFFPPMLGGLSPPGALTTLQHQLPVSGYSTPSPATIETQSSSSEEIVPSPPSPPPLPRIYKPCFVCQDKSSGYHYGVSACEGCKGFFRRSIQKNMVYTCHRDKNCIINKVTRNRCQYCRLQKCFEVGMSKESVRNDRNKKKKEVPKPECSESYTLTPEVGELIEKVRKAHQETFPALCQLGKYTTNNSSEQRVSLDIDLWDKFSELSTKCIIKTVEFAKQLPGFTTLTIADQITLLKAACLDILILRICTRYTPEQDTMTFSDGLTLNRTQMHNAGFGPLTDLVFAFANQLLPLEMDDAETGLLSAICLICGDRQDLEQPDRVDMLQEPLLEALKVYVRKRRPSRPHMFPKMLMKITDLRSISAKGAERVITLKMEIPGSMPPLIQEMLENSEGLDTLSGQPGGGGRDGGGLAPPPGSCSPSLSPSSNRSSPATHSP
Chain of Myc proto-oncogene protein (Homo sapiens) (P01106 whole entry, looked up, the tested form may be a part): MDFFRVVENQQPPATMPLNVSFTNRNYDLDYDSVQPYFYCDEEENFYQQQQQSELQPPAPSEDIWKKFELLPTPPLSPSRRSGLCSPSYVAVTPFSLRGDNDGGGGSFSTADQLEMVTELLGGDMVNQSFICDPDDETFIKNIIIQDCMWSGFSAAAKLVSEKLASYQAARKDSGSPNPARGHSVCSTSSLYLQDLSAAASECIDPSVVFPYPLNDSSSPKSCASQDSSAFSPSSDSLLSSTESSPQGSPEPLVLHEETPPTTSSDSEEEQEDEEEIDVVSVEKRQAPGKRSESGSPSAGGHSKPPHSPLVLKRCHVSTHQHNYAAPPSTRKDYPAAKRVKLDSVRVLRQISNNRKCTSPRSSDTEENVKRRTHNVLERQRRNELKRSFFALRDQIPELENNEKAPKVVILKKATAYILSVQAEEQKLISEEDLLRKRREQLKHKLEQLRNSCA
Chain of human Peroxisome Proliferator-activated Receptor delta (PPARd), PPARD (gene 5467) (Q03181 whole entry, looked up, the tested form may be a part): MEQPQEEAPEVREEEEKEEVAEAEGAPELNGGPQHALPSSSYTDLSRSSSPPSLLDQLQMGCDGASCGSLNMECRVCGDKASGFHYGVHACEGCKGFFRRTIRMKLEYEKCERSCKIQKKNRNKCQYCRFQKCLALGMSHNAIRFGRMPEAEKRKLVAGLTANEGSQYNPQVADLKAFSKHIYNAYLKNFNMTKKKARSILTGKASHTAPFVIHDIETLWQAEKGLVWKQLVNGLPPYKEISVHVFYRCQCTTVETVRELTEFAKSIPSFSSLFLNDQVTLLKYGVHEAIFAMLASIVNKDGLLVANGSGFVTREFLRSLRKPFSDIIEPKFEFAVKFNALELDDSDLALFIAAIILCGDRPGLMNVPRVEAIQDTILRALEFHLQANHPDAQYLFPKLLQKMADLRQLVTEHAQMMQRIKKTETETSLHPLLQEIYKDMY
Chain of Peroxisome proliferator-activated receptor gamma (Homo sapiens) (P37231 whole entry, looked up): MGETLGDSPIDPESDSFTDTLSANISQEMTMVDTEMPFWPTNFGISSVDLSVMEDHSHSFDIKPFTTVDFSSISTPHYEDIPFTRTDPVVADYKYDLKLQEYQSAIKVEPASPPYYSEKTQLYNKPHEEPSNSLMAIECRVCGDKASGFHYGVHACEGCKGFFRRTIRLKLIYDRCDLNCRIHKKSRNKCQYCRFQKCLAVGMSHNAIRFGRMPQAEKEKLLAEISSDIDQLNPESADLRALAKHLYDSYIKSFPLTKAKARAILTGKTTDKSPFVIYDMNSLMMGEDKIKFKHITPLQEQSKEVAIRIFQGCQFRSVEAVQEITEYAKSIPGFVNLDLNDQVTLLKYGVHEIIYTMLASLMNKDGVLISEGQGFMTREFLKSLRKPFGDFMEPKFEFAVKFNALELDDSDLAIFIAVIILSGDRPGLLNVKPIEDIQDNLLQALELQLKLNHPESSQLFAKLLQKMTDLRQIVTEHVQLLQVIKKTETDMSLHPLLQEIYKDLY
Chain of human Retinoic Acid Receptor beta (RARb), RARB (gene 5915) (P10826 whole entry, looked up): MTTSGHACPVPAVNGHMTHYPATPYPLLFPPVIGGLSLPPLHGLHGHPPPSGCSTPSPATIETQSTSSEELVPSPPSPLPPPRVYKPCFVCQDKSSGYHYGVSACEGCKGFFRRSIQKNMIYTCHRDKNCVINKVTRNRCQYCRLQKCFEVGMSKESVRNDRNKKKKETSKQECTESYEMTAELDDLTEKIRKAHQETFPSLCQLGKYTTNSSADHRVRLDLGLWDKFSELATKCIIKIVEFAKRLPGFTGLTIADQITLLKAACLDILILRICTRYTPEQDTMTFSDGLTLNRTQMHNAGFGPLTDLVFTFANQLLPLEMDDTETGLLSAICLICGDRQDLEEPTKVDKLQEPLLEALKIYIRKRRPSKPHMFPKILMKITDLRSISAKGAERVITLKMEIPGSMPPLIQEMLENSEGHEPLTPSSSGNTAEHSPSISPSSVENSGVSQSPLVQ
Chain of human Peroxisome Proliferator-activated Receptor alpha (PPARa), PPARA (gene 5465) (Q07869 whole entry, looked up, the tested form may be a part): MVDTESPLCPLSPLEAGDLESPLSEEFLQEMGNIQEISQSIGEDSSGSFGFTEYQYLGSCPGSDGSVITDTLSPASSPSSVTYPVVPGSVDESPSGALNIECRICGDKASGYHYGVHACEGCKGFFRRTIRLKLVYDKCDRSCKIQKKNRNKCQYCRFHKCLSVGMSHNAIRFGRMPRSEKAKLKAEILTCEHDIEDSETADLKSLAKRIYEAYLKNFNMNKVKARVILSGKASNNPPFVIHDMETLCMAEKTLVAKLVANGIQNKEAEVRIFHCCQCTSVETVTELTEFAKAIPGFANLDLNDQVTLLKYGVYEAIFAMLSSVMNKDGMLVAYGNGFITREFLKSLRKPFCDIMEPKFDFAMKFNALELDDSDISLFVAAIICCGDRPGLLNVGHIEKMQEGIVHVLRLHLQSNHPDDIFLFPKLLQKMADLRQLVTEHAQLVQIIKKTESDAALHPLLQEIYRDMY
Chain of Cellular tumor antigen p53 (Homo sapiens) (P04637 whole entry, looked up): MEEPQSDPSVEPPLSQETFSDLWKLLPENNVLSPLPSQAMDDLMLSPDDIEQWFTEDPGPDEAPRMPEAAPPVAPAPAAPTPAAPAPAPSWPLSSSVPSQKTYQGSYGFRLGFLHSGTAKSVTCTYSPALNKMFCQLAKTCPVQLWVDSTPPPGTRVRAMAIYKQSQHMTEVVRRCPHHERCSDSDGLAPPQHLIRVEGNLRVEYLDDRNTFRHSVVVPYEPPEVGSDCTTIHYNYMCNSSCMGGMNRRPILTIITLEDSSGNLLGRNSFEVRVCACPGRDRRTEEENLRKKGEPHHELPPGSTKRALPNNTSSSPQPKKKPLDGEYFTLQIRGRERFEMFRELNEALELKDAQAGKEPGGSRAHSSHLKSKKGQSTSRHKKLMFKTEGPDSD
Chain of human Retinoic Acid Receptor gamma (RARg), RARG (gene 5916) (P13631 whole entry, looked up, the tested form may be a part): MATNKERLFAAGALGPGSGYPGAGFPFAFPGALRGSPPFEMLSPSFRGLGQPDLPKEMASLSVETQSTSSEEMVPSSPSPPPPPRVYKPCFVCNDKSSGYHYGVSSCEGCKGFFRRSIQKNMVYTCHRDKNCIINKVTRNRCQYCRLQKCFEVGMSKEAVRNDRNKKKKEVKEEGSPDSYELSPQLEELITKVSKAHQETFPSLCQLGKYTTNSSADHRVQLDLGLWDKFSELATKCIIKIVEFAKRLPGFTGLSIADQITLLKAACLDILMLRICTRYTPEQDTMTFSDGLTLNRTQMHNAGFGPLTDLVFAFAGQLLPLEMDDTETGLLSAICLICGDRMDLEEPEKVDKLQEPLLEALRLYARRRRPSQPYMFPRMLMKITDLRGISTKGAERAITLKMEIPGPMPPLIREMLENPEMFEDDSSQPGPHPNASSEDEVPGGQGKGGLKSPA
Chain of human RAR-related Orphan Receptor beta (RORb), RORB (gene 6096) (Q92753 whole entry, looked up, the tested form may be a part): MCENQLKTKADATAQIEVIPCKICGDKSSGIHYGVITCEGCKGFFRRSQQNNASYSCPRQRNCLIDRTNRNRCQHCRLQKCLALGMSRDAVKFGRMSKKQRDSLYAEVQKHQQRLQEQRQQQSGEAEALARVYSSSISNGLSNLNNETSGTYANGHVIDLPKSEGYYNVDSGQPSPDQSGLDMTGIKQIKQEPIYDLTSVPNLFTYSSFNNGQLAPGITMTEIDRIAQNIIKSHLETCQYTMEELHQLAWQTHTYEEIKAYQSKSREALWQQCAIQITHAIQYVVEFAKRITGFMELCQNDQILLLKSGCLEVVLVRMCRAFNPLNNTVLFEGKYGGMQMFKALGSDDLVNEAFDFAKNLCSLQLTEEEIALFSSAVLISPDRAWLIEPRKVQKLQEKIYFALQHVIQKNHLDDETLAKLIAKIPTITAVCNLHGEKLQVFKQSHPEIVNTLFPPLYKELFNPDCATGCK

NC(=O)O
not listed: [14] | [15] | [16] | [17] | [18] | [19] | [20]
inactive: all other assays above

O=C(NCO)NCO
inactive: [1] | [2] | [3] | [4] | [5] | [6] | [10]

C(=NC1CCCCC1)=NC1CCCCC1
active: [5] 5.24 µM | [7] 34 µM | [8] 30.3 µM | [9] 6.27 µM | [11] 29.6 µM | [14] 28.6 µM
inactive: [1] | [2] | [3] | [4] | [6] | [15] | [12]

C=C(C)C(=O)[O][Sn]([CH2]CCC)([CH2]CCC)[CH2]CCC
inactive: [1] | [2] | [3] | [6] | [10] | [17]
active: [4] 0.26 µM | [5] 0.412 µM | [7] 0.148 µM | [16] 0.148 µM | [8] 0.148 µM | [9] 0.254 µM | [11] 0.155 µM | [15] 0.291 µM | [12] 0.286 µM

COP(=S)(OC)Oc1cc(Cl)c(Cl)cc1Cl
active: [4] 34.1 µM | [7] 2.21 µM | [9] 20 µM | [10] 100 µM | [14] 20 µM | [15] 54.8 µM
not listed: [12] | [13] | [20]
inactive: all other assays above

C=CC(=O)OCCCCCC(C)C
not listed: [13] | [14] | [16] | [18] | [19] | [20]
inactive: all other assays above

COc1cc(-c2ccc(N)c(OC)c2)ccc1N
active: [1] 79.8 µM | [5] 27.5 µM and 28.5 µM | [7] 4.68 µM and 3.97 µM | [20] 27.4 µM | [19] 27.2 µM
inactive: [1] | [2] | [3] | [4] | [6] | [8] | [9] | [10] | [17] | [11] | [18] | [20] | [15] | [12] | [19] | [13]

CC(=O)[O][Hg][c]1ccccc1
active: [1] 3.71 µM | [4] 2.24 µM | [5] 2.5 µM | [7] 2.59 µM | [16] 1.17 µM | [8] 2.36 µM | [9] 1.78 µM | [11] 2.69 µM | [14] 1.18 µM
inactive: [2] | [3] | [6] | [10] | [17] | [20] | [15] | [12]
